BAZ2B block: blocks human BAZ2B; Q9UIF8; AlphaScreen BAZ2B-H3K14Ac peptide displacement; Potency, µM (top dose mostly 114 µM), inactives show at the highest dose activity change, negative = inhibition, usual class: inhibitors; 360,000 compounds, 4.4% hits; further: on the % scale 0 is the no-effect control and ±100 the full control effect; nearly all actives have a fitted effect of over 60% in size
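Compounds, titrated to a top concentration of 110 uM, were incubated 30 min at room temperature with preformed BAZ2B/acetyl-K14 H3 peptide complex (50 nM each). Proximity signal was measured by AlphaScreen after 20 min with beads.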
Sfp inh: inhibitors of Bacillus subtilis Sfp phosphopantetheinyl transferase; Biochemical Sfp PPTase activity, qHTS; Potency, µM, inactives show largest response in the series, negative = inhibition, actives largely listed as inhibitors; 310,000 compounds, 3.5% hits; AID 1490;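 further: the enzyme is Sfp with the accession as filed and its product quenches rhodamine fluorescence; 0% = enzyme reaction without inhibitor and -100% = no enzyme wells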
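Reaction rates are the 30-min fluorescence difference (ex 525, em 598 nm) in wells containing 15 nM Sfp, 5 uM rhodamine-CoA and 12.5 uM BHQ-2-YbbR at pH 7.6 with 10 mM MgCl2.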
JMJD2A Tudor: inhibitors of human JMJD2A Tudor domain; 390,000 compounds, 4.4% hits; Potency, µM (titrated, usually from 114 µM), inactives show at the highest dose activity change, negative = inhibition, most hits filed as inhibitors; AlphaScreen JMJD2A-Tudor / H3K4me3 peptide binding; O75164; further: on the % scale 0 is the no-effect control and ±100 the full control effect; nearly all actives have a fitted effect of over 50% in size
G9a block: blocks human histone lysine methyltransferase G9a; G9a H3K9 monomethylation, AlphaScreen, 2 h; Potency, µM (series often up to 102 µM), for inactives: top-dose activity, negative = inhibition, most hits filed as inhibitors; Q96KQ7; 350,000 compounds, 8.8% hits; further: on the % scale 0 is the no-effect control and ±100 the full control effect; nearly all actives have a fitted effect of over 75% in size
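Enzyme 20 nM + cpd, 15 min RT; add b-H3K9 pep 500 nM / SAM 20 uM; 2 h RT; anti-H3K9me1 Ab 0.5 ug/mL + SA donor / anti-rabbit acceptor beads 20 ug/mL each, 10 min; AlphaScreen read.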
HP1b chromo inh: blocks HP1-beta chromodomain binding to methylated histone tails. AlphaScreen HP1-beta / biotin-H3K9me3 peptide binding. 390,000 compounds, 0.56% hits. Potency, µM (highest dose often 114 µM), for the others: at the highest dose activity change, negative = inhibition, hits mostly inhibitors. P83916; further: nearly all actives have a fitted effect of over 70% in size
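HP1-beta protein (50 nM final) preincubated 30 min at room temperature with biotinylated H3(1-18)K9me3 peptide (50 nM) in PBS pH 7.4, 0.01% Tween-20, then compound added for 30 min. AlphaScreen streptavidin donor/nickel chelate acceptor beads (10 ug/mL final), 30 min dark, luminescence read.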
12-LOX inh: inhibitors of human 12S-lipoxygenase ALOX12 | P18054 | purified 12hLO, xylenol orange hydroperoxide absorbance | Potency, µM (titrated, usually from 108 µM), for the others: at the highest dose activity change, negative = inhibition, most hits filed as inhibitors | 580,000 compounds, 1.1% hits; further: on the % scale 0 is the no-effect control and ±100 the full control effect
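Hydroperoxide product was detected by ferrous iron/xylenol orange as the 573 to 405 nm absorbance ratio. Arachidonic acid at 40 uM (final) was turned over for 30 min at room temperature by 150 nM human 12hLO, pH 7.0 Hepes buffer, after 15 min compound preincubation.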
Active calls of the source: *; ? = inconclusive; nt = not tested or not shown; [ ] = dose if it differs, or a comment. Shown are actives, neighbours in structure and some others; about 8.7% of the full set was active somewhere. The call rests on the fitted dose curve; in most records, active means well fitted curve in the direction sought with a large enough effect; inconclusive means small, poorly fitted or top-dose-only effect, or another doubt; inactive means no such curve, though single readings can be large; an effect the other way counts as inactive or inconclusive. Potency means the concentration at half of the fitted maximal effect.

SMILES | BAZ2B block | Sfp inh | JMJD2A Tudor | G9a block | HP1b chromo inh | 12-LOX inh
O=C(CSc1ccc(-c2ccco2)nn1)Nc1ccccc1F | -16% | 32µM* | -5% | 40µM* | 27% | 0%
CCOc1cc(C(=O)OCC(=O)Nc2ncc(Cl)c(C)c2Cl)ccc1OCC(=O)N1CCOCC1 | 4% | 5% | -13% | 45µM* | 13% | -2%
O=C(CCc1ccc(O)c(O)c1)N/N=C/c1cc2c(cc1[N+](=O)[O-])OCO2 | 45µM* | 40µM* | 40µM* | 3.5µM* | ? | ?
COc1ccccc1/C=C/C=C(/C#N)C(=O)Nc1ccccc1C(=O)O | nt | nt | nt | nt | nt | 7.1µM*
COC(=S)N/C(=N\S(=O)(=O)c1ccc(Cl)cc1)c1ccccc1 | -21% | 22µM* | -26% | 25µM* | -15% | ?
CCCCN(C(=O)C1CC(=O)N(CCc2ccc(OC)c(OC)c2)C1)c1c(N)n(CCCC)c(=O)[nH]c1=O (centres undefined) | -23% | nt | -4% | 16µM* | 18% | -18%
O=c1cc(O)c(-c2ccc(Cl)cc2)c(Cl)[nH]1 | -29% | -2% | -12% | nt | 20% | ?
Cc1cc(C)n(/N=C/c2cc(Cl)cc(Cl)c2O)c(=O)c1 | -22% | 9% | -22% | 3% | 25% | -6%
O=c1[nH]c2ccc(NC(=S)Nc3ccccc3Cl)cc2[nH]1 | -4% | 50µM* | -6% | 14µM* | 1% | ?
CC(C)c1ccc(OCCCCN2CCCCC2)cc1 | 79µM* | -29% | 0.79µM* | -12% | ? | 0%
Cc1ccc(C2NC(=O)N(CC(=O)Nc3ccccc3C(C)C)C3=C2C(=O)OC3)cc1 (centres undefined) | nt | nt | nt | nt | nt | -27%
C#CCOCCOCCOCCNc1nc(N2CCN(C(=O)[C@H](CCCCN)n3cc(C(N)CO)nn3)CC2)nc(N2CCN(C(=O)[C@H](CCC(=O)O)n3cc(C(N)Cc4ccc(O)cc4)nn3)CC2)n1 (some centres undefined) | 18µM* | -30% | nt | ? | nt | nt
O=C(Nc1ccc(N2CCCC2)cc1)c1ccc2ccccc2c1 | 1% | -1% | -10% | 6.3µM* | 11% | ?
Cc1cc(C)n(-c2nnc(C)n2/N=C/c2ccccc2O)n1 | -4% | -14% | 7.9µM* | -33%[12.7 µM] | 4% | 5%
CCC(=O)N1N=C(c2ccc(NS(=O)(=O)c3ccc(C)cc3)cc2)CC1c1ccco1 (centres undefined) | nt | nt | -29% | nt | 23% | ?
CC(C)=C1C2CCC1C(C(=O)NCCc1ccccc1)C2C(=O)O (centres undefined) | -7% | -3% | -18% | -8% | 1% | -12%
CCN1CCN(c2ccc(S(=O)(=O)N3CCCCC3)cc2NC(=O)Cc2ccc(Cl)c(Cl)c2)CC1 | ? | nt | ? | 40µM* | -9% | nt
NS(=O)(=O)c1ccc(NC(=S)NCc2ccc(Cl)cc2)cc1 | -26% | 22µM* | -23% | 8.9µM* | ? | ?
CCOc1ccc2nc(N(CCCN(C)C)C(=O)c3ccc(S(=O)(=O)N4CCc5ccccc5C4)cc3)sc2c1 | -22% | -4% | -9% | nt | 49% | 450%
COc1ccc(CC(=O)N2CCN(C(=O)Cc3ccc(OC)cc3)CC2)cc1 | 9% | 26% | ? | 27%[59 µM] | -14% | 0%
CN(C)C(=O)c1ccc(-c2nnc3ccc(NC(=O)C4CCC4)cn23)cc1 | nt | nt | nt | nt | nt | 46%
O=C(NNS(=O)(=O)c1ccccc1F)c1cccc(S(=O)(=O)N2CCOCC2)c1 | -5% | -4% | 11µM* | ? | 3% | -22%
Cc1ccc(C(=O)N2CCN(c3ncccn3)CC2)c(C)c1 | -1% | 3% | -13% | -7% | -6% | -11%
c1ccc(C(c2c[nH]c3ccccc23)c2c[nH]c3ccccc23)nc1 | 45µM* | 15% | 79µM* | ? | -28% | ?
Cc1ccc(NC2CC(=O)N(c3ccc(C)cc3)C2=O)cc1 (centres undefined) | 6% | 2% | 8%[11.4 µM] | -3% | -24% | 16%
SMILES | BAZ2B block | Sfp inh | JMJD2A Tudor | G9a block | HP1b chromo inh | 12-LOX inh
O.O.O.O.O.O.O.O=S(=O)([O-])[O-].[Co+2] | nt | 79µM* | nt | ? | nt | nt
COc1ccc(C(=O)Oc2ccc(C(C)C)cc2)cc1Cl | nt | nt | nt | nt | nt | -38%
COc1ccc(/C=C/C(=O)N(CCC(N)=O)c2ccccc2)cc1S(=O)(=O)N1CCOCC1 | -2% | nt | 6% | 50µM* | 53% | -9%
CCC(=O)c1c[nH]c(C(=O)NCc2ccccc2OC)c1 | 79µM* | 24% | -11% | 0% | 38% | -6%
CNC(=S)N1N=C(c2ccc(OC)cc2)CC1c1ccc(N(C)C)cc1 (centres undefined) | 11µM* | 1% | 35µM* | nt | -52% | -2%
Oc1[nH]c2ccc(Br)cc2c1N=NC(=S)Nc1ccc(F)cc1 | ? | ? | -31% | -41% | ? | -4%
COC(=O)\C(C(C)=O)=C(/C=C/C=C/N(C)C)N(C)C | 35µM* | 2% | ? | ? | -5% | ?
O=C(NCc1ccccn1)c1cc2n(n1)C(C(F)(F)F)CC(c1ccco1)N2 (centres undefined) | 13% | 13µM* | -6% | ? | 40% | -22%
S=C(NCCCc1cnc[nH]1)NCCN(Cc1ccc(Cl)c(Cl)c1)c1ccc(Br)cn1 | nt | nt | 56µM* | nt | nt | nt
COCC(=O)Nc1nc2n(n1)C(c1ccccc1Cl)CC(c1ccc(OC)cc1)N2 (centres undefined) | ? | 16% | -31% | ? | 34% | 6%
O=C(COC(=O)CC1CCCC1)Nc1cc2c(cc1Cl)C(=O)c1ccccc1C2=O | 56µM* | 15% | 56µM* | ? | -26% | 0%
CC1CN(C(=O)N[C@@H](Cc2ccccc2)C(=O)O)CC(C)O1 (some centres undefined) | -7% | 10% | -2% | 56µM* | 25% | ?
Cc1cccc(N=C2N=C(N)c3ccccc32)c1 | -9% | 4% | -27% | 31%[0.501 µM] | 17% | -13%
Cc1ccc2[nH]c3nc(SCCN4CCOCC4)nnc3c2c1 | 1% | ? | -9% | ? | 23% | ?
CCOC(=O)C1(Cc2cccc(Cl)c2)CCCNC1 (centres undefined) | nt | nt | nt | nt | nt | 71%
CC(C)c1noc([C@@H]2C[C@H]3C(=O)NCCCCCCN(C(=O)COc4ccc(F)cc4)[C@H]3C2)n1 | nt | nt | nt | nt | nt | 27%
Cc1ccc2cc3cc(C(=O)NCCCN4CCc5ccccc5C4)oc3nc2c1 | -9% | -21% | -2%[11.4 µM] | ? | 5% | 0%
NC(=S)N/N=C/c1ccccc1O | 35µM* | 16% | 89µM* | 6% | 39% | 0%
O=C(Nc1ccccc1-c1nc2ccccc2s1)c1ccc(F)cc1 | 50µM* | nt | 8% | 5%[59 µM] | 39% | -17%
CC1=C/C(=N\Nc2nncc3ccccc23)CC1 | nt | nt | nt | nt | nt | 50µM*
NC(=S)N/N=C/c1ccc(/C=N/NC(N)=S)cc1 | 2% | -3% | -4% | nt | 67% | -7%
COc1ccc(CNC(=O)C[C@@H]2CCNC[C@@H]2Cc2cc(-c3ccc(C(C)(C)C)cc3)on2)cc1 | nt | nt | nt | nt | nt | 18µM*
Cc1noc(C)c1S(=O)(=O)NCCc1ccc(-n2cccn2)cc1 | nt | nt | nt | nt | nt | -4%

Compound activity from PubChem.
